# Compound activity: PubChem BioAssay, National Center for Advancing Translational Sciences (NCATS)
# An excerpt weighted towards active compounds, which were near 12% of everything screened.
# PLK1 PBD block = qHTS for Inhibitors of PLK1-PDB (polo-like kinase 1 - polo-box domain): Primary Screen; Potency, µM, for inactives: max response, negative = inhibition, actives largely listed as inhibitors; Plk1 PBD binding of FITC phosphopeptide, fluorescence polarization; Serine/threonine-protein kinase PLK1 (Homo sapiens), P53350; AID 720504, 2013; 360,000 compounds, 2.8% hits; note: potency is the fitted concentration of half-maximal effect; series mostly up to about 57 µM; % is set by controls: 0 for no effect and ±100 for the full control effect; nearly all actives have a fitted effect of over 65% in size
# HP1b chromo inh = HTS for Inhibitors of HP1-beta Chromodomain Interactions with Methylated Histone Tails; Chromobox protein homolog 1 (Homo sapiens), P83916; AlphaScreen HP1-beta / biotin-H3K9me3 peptide binding; Potency, µM (doses to about 114 µM), for the others: at the top dose activity change, negative = inhibition, actives largely listed as inhibitors; 390,000 compounds, 0.56% hits; AID 540317, 2011; note: potency is the fitted concentration of half-maximal effect; nearly all actives have a fitted effect of over 70% in size
#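 AlphaScreen: HP1-beta (50 nM) preformed 30 min with biotin-H3(1-18)K9me3 peptide (50 nM) in PBS pH 7.4, 0.01% Tween-20. Compound added for 30 min at RT, then streptavidin donor/nickel chelate acceptor beads (10 ug/mL) for 30 min.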
# JMJD2A Tudor inh = qHTS Assay for Inhibitors of JMJD2A-Tudor Domain; Lysine-specific demethylase 4A (Homo sapiens), O75164; AlphaScreen JMJD2A-Tudor / H3K4me3 peptide binding; Potency, µM (series often up to 114 µM), inactives show top-dose activity change, negative = inhibition, usual class: inhibitors; 390,000 compounds, 4.4% hits; AID 504339, 2011; note: potency is the fitted concentration of half-maximal effect; % is set by controls: 0 for no effect and ±100 for the full control effect; nearly all actives have a fitted effect of over 50% in size
# PI5P4K alpha inh = qHTS for Inhibitors of phosphatidylinositol 5-phosphate 4-kinase (PI5P4K); Phosphatidylinositol 5-phosphate 4-kinase type-2 alpha (Homo sapiens), P48426; PI5P4Kalpha enzyme, ADP-Glo luminescence, 60 min; hits give low values; max response, %; 330,000 compounds, 1.2% hits; AID 652105, 2013; active = max response of -50% or lower; inconclusive = between -30% and -50%; inactive = -30% or higher; note: value at the top dose of about 77 µM; % is set by controls: 0 for no effect and ±100 for the full control effect
# Target sequence (P48426 whole entry, looked up): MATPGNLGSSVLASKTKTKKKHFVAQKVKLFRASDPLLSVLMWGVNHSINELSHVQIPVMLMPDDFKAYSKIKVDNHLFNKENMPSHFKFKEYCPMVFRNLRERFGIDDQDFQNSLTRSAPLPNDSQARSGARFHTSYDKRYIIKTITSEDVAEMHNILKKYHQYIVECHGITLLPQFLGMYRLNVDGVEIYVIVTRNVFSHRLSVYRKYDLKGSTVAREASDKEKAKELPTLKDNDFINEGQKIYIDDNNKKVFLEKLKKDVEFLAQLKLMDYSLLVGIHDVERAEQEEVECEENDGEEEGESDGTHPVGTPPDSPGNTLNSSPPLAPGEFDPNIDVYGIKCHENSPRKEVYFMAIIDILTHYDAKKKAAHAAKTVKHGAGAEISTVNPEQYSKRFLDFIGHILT
#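 Reactions run in 0.038 M HEPES pH 7.4, 0.28 mM EGTA, 0.1% CHAPS and 5% DMSO, with PI5P4Kalpha, substrate, compound and 5 microM ATP final, one hour at room temperature. Readout is ADP-Glo luminescence.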
# G9a block = qHTS Assay for Inhibitors of Histone Lysine Methyltransferase G9a; Histone-lysine N-methyltransferase EHMT2 (Homo sapiens), Q96KQ7; G9a H3K9 monomethylation, AlphaScreen, 2 h; Potency, µM (titrated, usually from 102 µM), without a hit: at the top dose activity, negative = inhibition, hits mostly inhibitors; 350,000 compounds, 8.8% hits; AID 504332, 2011; note: potency is the fitted concentration of half-maximal effect; % is set by controls: 0 for no effect and ±100 for the full control effect; nearly all actives have a fitted effect of over 75% in size
# Target sequence (Q96KQ7 913-1193 limits assumed): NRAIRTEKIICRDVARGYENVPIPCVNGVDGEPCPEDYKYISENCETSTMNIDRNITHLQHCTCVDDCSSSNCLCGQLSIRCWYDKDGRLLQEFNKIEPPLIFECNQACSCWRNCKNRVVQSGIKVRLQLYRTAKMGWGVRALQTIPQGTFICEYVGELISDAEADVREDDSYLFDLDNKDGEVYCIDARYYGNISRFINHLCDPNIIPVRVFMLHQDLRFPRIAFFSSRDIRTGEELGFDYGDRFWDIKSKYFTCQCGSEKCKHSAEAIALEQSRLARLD
#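 Step 1: enzyme (final 20 nM) with compound, 15 min RT. Step 2: substrate peptide 500 nM and SAM 20 uM, 2 h RT. Step 3: anti-H3K9me1 antibody and AlphaScreen beads, 10 min, then plate read.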
# BAZ2B inh = qHTS Assay for Inhibitors of BAZ2B; Bromodomain adjacent to zinc finger domain protein 2B (Homo sapiens), Q9UIF8; AlphaScreen BAZ2B-H3K14Ac peptide displacement; Potency, µM (doses to about 114 µM), inactives show at the highest dose activity change, negative = inhibition, actives largely listed as inhibitors; 360,000 compounds, 4.4% hits; AID 504333, 2011; note: potency is the fitted concentration of half-maximal effect; % is set by controls: 0 for no effect and ±100 for the full control effect; nearly all actives have a fitted effect of over 60% in size
#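 Protein-peptide AlphaScreen: BAZ2B 50 nM, b-H3K14Ac 50 nM, 1x PBS pH 7.4 + 0.01% Tween-20. Preincubation 30 min RT; cpd 30 min RT (top 110 uM); beads 20 min RT, light-protected.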
# * = called active by the depositor; ? = inconclusive; · = no result shown; ! = not active in a repeat; [ ] = dose if it differs, or a comment. Unless noted, calls come from the whole dose curve; as a rule, active = well fitted curve in the direction sought with a large enough effect; inconclusive = small, poorly fitted or top-dose-only effect, or another doubt; inactive = no such curve, though single readings can be large; an effect the other way counts as inactive or inconclusive.
SMILES,PLK1 PBD block,HP1b chromo inh,JMJD2A Tudor inh,PI5P4K alpha inh,G9a block,BAZ2B inh
CCOc1ccc(N=C2NN=C(c3cc(C)n(CC4CCCO4)c3C)CS2)cc1 (stereo not drawn),-23%,?,?,-19,16µM*,71µM*
Cc1ccc(S(=O)(=O)Nc2cccc(-c3ccc(N4CCCCCC4)nn3)c2)cc1C,-14%,-4%[57 µM],-18%,4,16%,?
Cc1ccc(C(=O)N2CCN(c3ccc([N+](=O)[O-])cc3-n3cccc3)CC2)cc1,-11%,?,?,-1,28µM*,?
CCN1CCN(c2ccc(S(=O)(=O)N3CCCCC3)cc2NC(=O)COc2ccccc2)CC1,-10%,-12%,?,-2,50µM*,?
COc1ccc2cnnc(SCC(=O)Nc3ccc(C(C)=O)cc3)c2c1OC,-1%,26%,-7%,-4,-6%[59 µM],5%
COc1ccc(C)cc1NC(=O)CN1CCN(S(=O)(=O)c2ccc(Cl)cc2)CC1,2%,16%,-6%,0,14µM*,9%
CCOC(=O)CN1C(=O)N[C@@H](c2ccco2)C(C(=O)OC)=C1C,1%,31%,-17%,-2,·,·
CCOc1ccc(S(=O)(=O)Nc2cccc(-c3ccc(OCC)nn3)c2)cc1,·,-7%[57 µM],-29%,·,?,-7%
COC(=O)c1ccc(NC(=O)c2ccccc2N(C)S(=O)(=O)c2ccccc2)cc1,24µM*,-4%,-19%[11.4 µM],-18,-38%[59 µM],8%
O=C(/N=C1\NC(=O)C(F)(C(F)(F)F)S1)NC1CCCCC1 (stereo not drawn),13µM*,?,50µM*,-61*,3.2µM*,-28%
Cc1cccc(OCC(=O)N(Cc2ccc(C(C)(C)C)cc2)Cc2ccco2)c1,·,86%,7%,·,34%[59 µM],29%
O=C(CSc1nnc(-c2ccncc2)o1)Nc1ccccc1Cl,-3%,39%,2%,3,6%[59 µM],-2%
C#CCNC(=O)C(C)c1ncc(C(F)(F)F)cc1Cl (stereo not drawn),6.7µM*,7%,-26%[11.4 µM],-5,52%,2%
C/C(N)=C(/C#N)C(=O)CSc1nnc(Nc2cccc(C)c2)s1,-9%,-5%,79µM*!,-50*,?,?
CC(=O)Nc1nonc1-c1nnc(SCC(=O)N(C)c2ccccc2)n1C,·,37%,-11%,·,1%[59 µM],-7%
CNc1oc(Cc2ccccc2)nc1S(=O)(=O)c1ccc(Cl)cc1,-24%,4%,?,·,25µM*,-26%
Cn1cccc1/C=N/N1CCN(c2ccccn2)CC1,0%,-58%,?,3,16µM*,50µM*
Cc1ccc(S(=O)(=O)CCC(=O)Nc2ccccc2Cl)cc1,-5%,42%,-13%,-3,-24%,6%
CCOc1ccc(NC(=O)CC2SC(N)=NC2=O)c([N+](=O)[O-])c1 (stereo not drawn),-2%,30%,-14%,4,4%,-5%
COc1ccccc1N(CC(=O)NC1CCCCC1)C(=O)CNC(=O)c1cccs1,5%,22%,10%,-4,10%[59 µM],2%
N[C@@]1(C(=O)O)CN[C@@H](C(=O)O)C1,·,·,·,·,29%[59 µM],·
CCOC(=O)C1CCCCN1Cc1cccc(Oc2ccccc2)c1 (stereo not drawn),-8%,107%,65%,13,53%,63%
CCOc1ccc(CNC(=O)Cn2ccc3cc(S(=O)(=O)N4CCCCCC4)ccc32)cc1,3%,15%[57 µM],4%,3,4%,3%
CCOCCCn1c(=NC(=O)c2cccnc2)c(C(=O)OCC)cc2c(=O)n3ccccc3nc21,19µM*!,10%,50µM*!,28,2%[59 µM],-27%
CCC(=O)NC(=S)NNC(=O)c1ccccc1[N+](=O)[O-],-8%,38%,-9%,3,3.2µM*,?
SMILES,PLK1 PBD block,HP1b chromo inh,JMJD2A Tudor inh,PI5P4K alpha inh,G9a block,BAZ2B inh
CC(=O)c1ccc(NC(=O)C2=CC(c3ccc(C)cc3)=NS(=O)(=O)N2C)cc1,·,-13%,?,·,14µM*,?
CC(C)c1nc(C(=O)N2CCc3c([nH]c4ccccc34)C2c2ccccn2)cs1 (stereo not drawn),-18%,-18%,56µM*,-1,·,22µM*
CN(C)c1ccc(CNC(=O)C2CCN(S(=O)(=O)c3ccc4c(ccn4C)c3)CC2)cc1,·,10%[57 µM],?,·,?,?
CC(=O)Nc1ccc(NC(=O)CSc2ccc(C(F)(F)F)cc2[N+](=O)[O-])cc1,-24%,9%,-9%,1,45µM*,-10%
CCOc1ccc(N2CSC3=C(C#N)C(c4ccco4)CC(=O)N3C2)cc1 (stereo not drawn),-8%,4%,-8%,·,1.8µM*,45µM*
Oc1ccccc1N1CCN(c2nnnn2-c2ccccc2)CC1,30µM*,3%,?,-11,·,-13%
Cc1nc(-c2ccccn2)sc1C(=O)O,-7%,36%,-11%[57.1 µM],-21,-5%,?
COC(=O)C(=Cc1ccc(-c2ccsc2C(=O)OC)o1)C(=O)OC,-15%,35%,-16%,10,-3%,-2%
CCC(C)C(N)C1=NC(C(=O)N[C@@H](CC(C)C)C(=O)N[C@H](CCC(=O)[O-])C(=O)N[C@H](C(=O)N[C@H]2CCCCNC(=O)[C@H](CC(N)=O)NC(=O)[C@@H](CC(=O)[O-])NC(=O)[C@H](Cc3cnc[nH]3)NC(=O)[C@@H](Cc3ccccc3)NC(=O)[C@H]([C@@H](C)CC)NC(=O)[C@@H](CCCN)NC2=O)[C@@H](C)CC)CS1.[Zn+2] (stereo partly drawn),-10%,13µM*,2.8µM*,-4,·,·
COc1ccccc1-c1cc(N(C)Cc2ccco2)ncn1,·,·,·,·,4%[0.501 µM],·
Cc1ccc(S(=O)(=O)N/N=C/c2cccc3c2OCCO3)cc1,-8%,13%,-17%,-2,10µM*,-6%
CC1=NN(c2ccccc2)C(=O)/C1=C/c1cc(C)n(C2CC2)c1C,-12%,26%,-35%[11.4 µM],-4,7%[12.7 µM],?
CCN(CC)CCNS(=O)(=O)c1ccc(Cl)cc1,-4%,29%,-8%[57.1 µM],-2,?,3%
COc1ccc(C2=C(Nc3ccccc3)c3ccccc3C2=O)cc1,-7%,21%,-16%,-5,-34%[59 µM],-34%
O=C(NCCc1ccc(Cl)cc1)c1ccc2c(c1)N(Cc1ccccc1)C(=O)CS2,·,17%,-21%,·,4%[59 µM],2%
N#CCCn1c(=O)c(-c2cccs2)nc2cnc(N3CCNCC3)nc21,·,·,·,·,-16%[12.7 µM],·
CCOc1ccc(C(=O)Nc2ccc3oc(-c4cccnc4)nc3c2)cc1,·,30%,4%,·,-2%[59 µM],2%
